Assay results taken from PubChem BioAssay AID1952 (The Scripps Research Institute Molecular Screening Center, 2009).
Hit rate of the full screen: of about 2,400 compounds, about 1,200 (50%) were called active. Cut-off read from the data, not from the text of the source: active = inhibition above about 24%; inactive = the rest. The set was probably picked from earlier hits. These entries were drawn from the full list.

What follows are compounds tested against Neuropeptides B/W receptor type 1 (Homo sapiens) (UniProt P48145) (assay: GPR7 receptor antagonists, confirmation, cell-based, fluorescence, single concentration (AID 1952;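 note: stimulated with the GPR7 agonist NPW; 0% = agonist plus vehicle and 100% = vehicle alone without agonist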)). Details: GPR7-expressing cells, calcium fluorescence antagonist mode; at 4.4 µM; stronger effect = higher value.
Neuropeptides B/W receptor type 1 (Homo sapiens), sequence (P48145 whole entry, looked up): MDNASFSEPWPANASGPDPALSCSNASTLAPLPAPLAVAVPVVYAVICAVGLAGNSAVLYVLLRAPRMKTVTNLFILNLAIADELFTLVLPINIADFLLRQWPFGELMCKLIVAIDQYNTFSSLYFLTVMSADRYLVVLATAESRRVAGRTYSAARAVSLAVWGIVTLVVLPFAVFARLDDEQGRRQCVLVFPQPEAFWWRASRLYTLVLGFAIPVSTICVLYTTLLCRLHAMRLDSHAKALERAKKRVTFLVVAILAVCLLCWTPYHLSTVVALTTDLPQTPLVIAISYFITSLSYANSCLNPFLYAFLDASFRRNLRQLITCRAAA
With CCOc1ccc(-c2cc(C)[n+](CCN(CC)CC)c(-c3ccc(OCC)cc3)c2)cc1 the inhibition was 41.8% (active).
With COc1ccc(Br)cc1CNCCc1cccc(Cl)c1 the inhibition was 32.7% (active).
In the case of CCOC(=O)C1(Cc2ccc(Cl)cc2)CCN(C(C)CCn2cccn2)CC1 (stereo not drawn), the inhibition is reported as 18.4% (inactive).
